Experimental data reported in PubChem BioAssay (NCI).
This is part of a sample that, as a whole, favours compounds with a hit. Of some 79,000 tested, about 15% had one in any assay. Calls of active or inactive are those of the source. Cut-off read from the data, not from the text of the source: active = growth inhibition above about 70%; inactive = the rest.

How the values were obtained:
[1] = NCI Yeast Anticancer Drug Screen. Data for the rad52 strain (AID 147);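 note: 0% = growth of vehicle-treated control cultures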; settings: S. cerevisiae rad52 mutant growth inhibition, stronger effect = higher value
In short: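 Inhibition of yeast growth, referenced to vehicle controls, was the measured output for a strain with defective DNA damage repair.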

[2] = NCI Yeast Anticancer Drug Screen. Data for the wt1 strain (AID 149);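 note: 0% = growth of vehicle-treated wt1 cultures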; settings: S. cerevisiae wt1 strain (SPY 50644) growth inhibition, stronger effect = higher value
In short: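 The wt1 strain was treated with compounds, and growth was compared with vehicle-treated cultures to give inhibition.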

[3] = NCI Yeast Anticancer Drug Screen. Data for the rad50EPP+ strain (AID 151);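 note: 0% = growth of vehicle-treated control cultures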; settings: S. cerevisiae rad50 mutant strain, stronger effect = higher value
In short: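 Genetically defined yeast (rad50EPP+, DNA damage repair alteration) is grown with compound, and inhibition of growth is expressed relative to vehicle-treated controls.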

[4] = NCI Yeast Anticancer Drug Screen. Data for the mgt1 strain (AID 153); settings: S. cerevisiae mgt1 mutant growth inhibition, stronger effect = higher value
In short: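 In the mgt1 strain, test compounds were added and growth inhibition was determined relative to vehicle-treated controls.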

[5] = NCI Yeast Anticancer Drug Screen. Data for the rad50 strain (AID 155);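 note: 0% = growth of vehicle-only cultures of the same strain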; settings: S. cerevisiae rad50 strain growth inhibition, stronger effect = higher value
In short: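 Cells are treated with compound, grown, and their growth is then scored against vehicle-only cultures of the same repair-deficient yeast strain.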

[6] = NCI Yeast Anticancer Drug Screen. Data for the mec2-1 strain (AID 157); settings: S. cerevisiae mec2-1 strain, stronger effect = higher value
In short: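 Each compound was tested on mec2-1 yeast, a strain altered in DNA damage repair or cell cycle control. Growth inhibition is reported relative to vehicle.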

[7] = NCI Yeast Anticancer Drug Screen. Data for the rad14 strain (AID 159);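 note: 0% = growth of vehicle-treated control cultures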; settings: S. cerevisiae rad14 strain growth inhibition, stronger effect = higher value
In short: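 Readout: yeast growth inhibition, referenced to vehicle-only cultures. Strain bears a defined alteration in DNA damage repair.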

[8] = NCI Yeast Anticancer Drug Screen. Data for the sgs1 mgt1 strain (AID 161);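 note: 0% = growth of cultures given vehicle only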; settings: S. cerevisiae sgs1 mgt1 strain, stronger effect = higher value
In short: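 Read-out: growth inhibition vs vehicle controls. Cells: mutant yeast strain deficient in DNA damage repair.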

[9] = NCI Yeast Anticancer Drug Screen. Data for the CLN2oe strain (AID 163);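 note: 0% = growth of vehicle-only control cultures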; settings: S. cerevisiae CLN2oe strain, stronger effect = higher value
In short: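 First, the altered yeast strain was treated with each compound; second, its growth was measured; finally, inhibition was derived by comparison with vehicle controls.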

[10] = NCI Yeast Anticancer Drug Screen. Data for the cln2 rad14 strain (AID 165);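 note: 0% = growth equal to vehicle treated cultures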; settings: S. cerevisiae cln2 rad14 strain, stronger effect = higher value
In short: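 Test compounds were added to cln2 rad14 yeast cultures; inhibition of growth was then determined by comparison with vehicle treatment.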

[11] = NCI Yeast Anticancer Drug Screen. Data for the bub3 strain (AID 167); settings: S. cerevisiae bub3 mutant strain, stronger effect = higher value
In short: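 Part of a panel of yeast mutants defective in DNA damage repair or cell cycle regulation. Each strain is grown with compound, and inhibition is calculated relative to solvent-treated cultures.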

[12] = NCI Yeast Anticancer Drug Screen. Data for the wt2 strain (AID 169);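 note: 0% = growth of vehicle-treated yeast cultures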; settings: S. cerevisiae wt2 strain growth inhibition, stronger effect = higher value
In short: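 The panel's yeast strains carry defined changes in DNA repair or cell cycle genes. Each strain is grown with compound, and growth loss is scored relative to vehicle.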

[13] = NCI Yeast Anticancer Drug Screen. Data for the mlh1 strain (AID 171);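 note: 0% = growth of vehicle-treated control cultures of the same strain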; settings: S. cerevisiae mlh1 strain growth inhibition, stronger effect = higher value
In short: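 Inhibition values reflect reduced yeast growth in the presence of compound, referenced to vehicle controls, using a strain chosen for its alteration in DNA repair or cell cycle control.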

[14] = NCI Yeast Anticancer Drug Screen. Data for the sgs1 strain (AID 173);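 note: 0% = growth of vehicle-only control cultures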; settings: S. cerevisiae sgs1 mutant, stronger effect = higher value
In short: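 Vehicle-treated cultures served as reference for growth inhibition of a yeast strain altered in DNA damage repair or cell cycle control after compound exposure.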

[15] = NCI Yeast Anticancer Drug Screen. Data for the mlh1 rad18 strain (AID 175); settings: S. cerevisiae mlh1 rad18 strain growth inhibition, stronger effect = higher value
In short: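 Inhibition values reflect reduced growth of mutant yeast versus vehicle-treated controls following compound exposure; the mutations affect DNA damage repair.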

[16] = NCI Yeast Anticancer Drug Screen. Data for the rad18 strain (AID 177); settings: S. cerevisiae rad18 mutant growth inhibition, stronger effect = higher value
In short: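 Steps: expose repair-mutant yeast to compound; measure growth; express as inhibition relative to vehicle control.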

[17] = at 5.0 µM (retest, dose inferred, filed as 0.5)
[18] = at 50.0 µM (retest, dose inferred, filed as 5.0)

Measured: growth inhibition

CCc1c(Cl)c(C)c(Cl)c(O)c1Cl
inactive: [1]; at 1.2 µM -22% | [1]; at 3.7 µM -30% | [1]; at 11.0 µM -9% | [2]; at 1.2 µM -27% | [2]; at 3.7 µM -25% | [2]; at 11.0 µM 1% | [3]; at 1.2 µM -7% | [3]; at 3.7 µM 0% | [3]; at 11.0 µM 32% | [4]; at 1.2 µM -33% | [4]; at 3.7 µM -32% | [4]; at 11.0 µM -14% | [5]; at 1.2 µM -11% | [5]; at 3.7 µM -28% | [5]; [17] 57% | [5]; at 11.0 µM 6% | [6]; at 1.2 µM -28% | [6]; at 3.7 µM -12% | [6]; [17] 61% | [6]; at 11.0 µM 2% | [7]; at 1.2 µM -11% | [7]; at 3.7 µM -12% | [7]; at 11.0 µM 10% | [8]; [17] -16% | [9]; at 1.2 µM 13% | [9]; at 3.7 µM 17% | [9]; at 11.0 µM 11% | [10]; [17] 38% | [11]; at 1.2 µM 1% | [11]; at 3.7 µM -4% | [11]; [17] 16% | [11]; at 11.0 µM 5% | [12]; at 1.2 µM -8% | [12]; at 3.7 µM -12% | [12]; at 11.0 µM 2% | [13]; at 1.2 µM -12% | [13]; at 3.7 µM -8% | [13]; at 11.0 µM 7% | [14]; at 1.2 µM -4% | [14]; at 3.7 µM -13% | [14]; at 11.0 µM 14% | [15]; [17] 38% | [16]; at 1.2 µM -19% | [16]; at 3.7 µM -32% | [16]; at 11.0 µM -19%
active: [1]; at 33.0 µM 97% | [1]; at 100.0 µM 99% | [2]; at 33.0 µM 93% | [2]; at 100.0 µM 98% | [3]; at 33.0 µM 87% | [3]; at 100.0 µM 96% | [4]; at 33.0 µM 98% | [4]; at 100.0 µM 99% | [5]; at 33.0 µM 96% | [5]; [18] 98% | [5]; at 50.0 µM 92% | [5]; at 100.0 µM 99% | [6]; at 33.0 µM 95% | [6]; [18] 98% | [6]; at 50.0 µM 93.3% | [6]; at 100.0 µM 97% | [7]; at 33.0 µM 98% | [7]; at 100.0 µM 99% | [8]; [18] 97% | [8]; at 50.0 µM 93.8% | [9]; at 33.0 µM 90% | [9]; at 100.0 µM 99% | [10]; [18] 98% | [10]; at 50.0 µM 92.8% | [11]; at 33.0 µM 96% | [11]; [18] 98% | [11]; at 50.0 µM 92.9% | [11]; at 100.0 µM 99% | [12]; at 33.0 µM 97% | [12]; at 100.0 µM 99% | [13]; at 33.0 µM 95% | [13]; at 100.0 µM 99% | [14]; at 33.0 µM 96% | [14]; at 100.0 µM 99% | [15]; [18] 98% | [15]; at 50.0 µM 92% | [16]; at 33.0 µM 96% | [16]; at 100.0 µM 99%

CSc1nc(-c2ccccc2)nc(=[N+]2CCOCC2)s1
inactive: [1]; at 1.2 µM 17% | [1]; at 3.7 µM 52% | [2]; at 1.2 µM 5% | [2]; at 3.7 µM 11% | [2]; at 11.0 µM 23% | [2]; at 33.0 µM 56% | [3]; at 1.2 µM 27% | [3]; at 3.7 µM 56% | [4]; at 1.2 µM 3% | [4]; at 3.7 µM 11% | [4]; at 11.0 µM 31% | [5]; at 1.2 µM 13% | [5]; at 3.7 µM 37% | [6]; at 1.2 µM 1% | [6]; at 3.7 µM 8% | [6]; [17] 18% | [6]; at 11.0 µM 32% | [6]; [18] 18% | [7]; at 1.2 µM 4% | [7]; at 3.7 µM 9% | [7]; at 11.0 µM 25% | [8]; [17] 44% | [8]; [18] 44% | [9]; at 1.2 µM -4% | [9]; at 3.7 µM 6% | [9]; at 11.0 µM 21% | [10]; [17] 14% | [10]; [18] 14% | [10]; at 50.0 µM 64.1% | [11]; at 1.2 µM -8% | [11]; at 3.7 µM -3% | [11]; [17] 21% | [11]; at 11.0 µM 32% | [11]; [18] 21% | [12]; at 1.2 µM 6% | [12]; at 3.7 µM 15% | [12]; at 11.0 µM 37% | [13]; at 1.2 µM -1% | [13]; at 3.7 µM 10% | [13]; at 11.0 µM 35% | [14]; at 1.2 µM 10% | [14]; at 3.7 µM 31% | [15]; [17] 35% | [15]; [18] 35% | [16]; at 1.2 µM 16% | [16]; at 3.7 µM 50%
active: [1]; at 11.0 µM 83% | [1]; at 33.0 µM 97% | [1]; at 100.0 µM 98% | [2]; at 100.0 µM 93% | [3]; at 11.0 µM 77% | [3]; at 33.0 µM 89% | [3]; at 100.0 µM 93% | [4]; at 33.0 µM 87% | [4]; at 100.0 µM 98% | [5]; [17] 74% | [5]; at 11.0 µM 79% | [5]; at 33.0 µM 94% | [5]; [18] 74% | [5]; at 50.0 µM 88.8% | [5]; at 100.0 µM 98% | [6]; at 33.0 µM 73% | [6]; at 50.0 µM 73.5% | [6]; at 100.0 µM 98% | [7]; at 33.0 µM 78% | [7]; at 100.0 µM 99% | [8]; at 50.0 µM 86.4% | [9]; at 33.0 µM 77% | [9]; at 100.0 µM 96% | [11]; at 33.0 µM 82% | [11]; at 50.0 µM 81.6% | [11]; at 100.0 µM 96% | [12]; at 33.0 µM 81% | [12]; at 100.0 µM 97% | [13]; at 33.0 µM 76% | [13]; at 100.0 µM 98% | [14]; at 11.0 µM 72% | [14]; at 33.0 µM 94% | [14]; at 100.0 µM 98% | [15]; at 50.0 µM 82.2% | [16]; at 11.0 µM 86% | [16]; at 33.0 µM 94% | [16]; at 100.0 µM 98%
